Structures can show the parent of a compound that is named as a salt.
Experiments:
Conditions in all cases: compound concentration in added solution (µM; 5 µl added to 20 µl cells): 10; 18 h
A431 [1] = assay: LBPA endosome anti-LBPA integrated intensity (sum per cell), Z-score; higher = more LBPA staining
Summary of the method: (§1)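 Four 20× images per well were taken of HeLa MZ or A431 cells that had been seeded at 3,500 per well in 20 µl onto 5 µl of 10 µM compound solution in duplicate 384-well imaging plates. Before imaging, cells were incubated 18 h, fixed in 4% PFA and stained with 6C4 anti-LBPA antibody, filipin, propidium iodide and CellTracker green. Values are Z-scores normalised in AcuityXpress from MetaXpress-derived per-cell integrated LBPA or filipin intensity, either whole-cell or within LBPA endosomes.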

HeLa MZ [2] = assay: as above
Summary of the method: as §1

A431 [3] = assay: whole-cell filipin (free cholesterol) integrated intensity, Z-score; higher = more cholesterol staining
Summary of the method: as §1

HeLa MZ [4] = assay: as above
Summary of the method: as §1

A431 [5] = assay: filipin (cholesterol) integrated intensity within LBPA endosomes, Z-score; higher = more cholesterol in LBPA endosomes
Summary of the method: as §1

HeLa MZ [6] = assay: as above
Summary of the method: as §1

| Structure (SMILES) | LBPA endosome anti-LBPA integrated intensity (z-score) (A431 [1]) | LBPA endosome anti-LBPA integrated intensity (z-score) (HeLa MZ [2]) | whole-cell filipin (z-score) (A431 [3]) | whole-cell filipin (z-score) (HeLa MZ [4]) | filipin (z-score) (A431 [5]) | filipin (z-score) (HeLa MZ [6]) |
| --- | --- | --- | --- | --- | --- | --- |
| C=CC[N@@+]12CC[C@@]34c5ccccc5N5/C=C6/[C@H]7C[C@H]8[C@@]9(CC[N@@+]8(CC=C)C/C7=C/CO)c7ccccc7N(/C=C(/[C@@H](C[C@@H]31)/C(=C\CO)C2)[C@H]54)[C@@H]69 [Alcuronium chloride] | -0.441 | -0.288 | 0.269 | 2.33 | -0.417 | -0.254 |
| CC(=O)CC(c1ccccc1)c1c(O)c2ccccc2oc1=O (configuration not stated) [Warfarin] | -0.409 | 0.393 | 0.206 | 0.0343 | -0.461 | -0.372 |
| CN1Cc2c(N)cccc2C(c2ccccc2)C1 (configuration not stated) [Nomifensine maleate] | -0.419 | 0.114 | -0.627 | -0.396 | -0.47 | -0.516 |
| Cc1ccc(C)c(OCCCC(C)(C)C(=O)O)c1 [Gemfibrozil] | -0.639 | -0.782 | -0.695 | -0.706 | -0.635 | -0.699 |
| CCCCOC(=O)c1ccc(O)cc1 [Butylparaben] | -0.425 | -0.532 | -0.203 | -0.161 | -0.376 | -0.449 |
| COc1ccc(CC2c3cc(OC)c(OC)cc3CC[N+]2(C)CCC(=O)OCCCCCOC(=O)CC[N+]2(C)CCc3cc(OC)c(OC)cc3C2Cc2ccc(OC)c(OC)c2)cc1OC (configuration not stated) [Atracurium besylate] | -0.229 | -0.154 | -0.0896 | -0.584 | -0.0589 | 0.0777 |
| NCC[C@H](O)C(=O)N[C@@H]1C[C@H](N)[C@@H](O[C@H]2O[C@H](CN)[C@@H](O)[C@H](O)[C@H]2O)[C@H](O)[C@H]1O[C@H]1O[C@H](CO)[C@@H](O)[C@H](N)[C@H]1O [Amikacin hydrate] | -0.71 | -0.821 | -1.06 | -0.44 | -0.672 | -0.666 |
| Oc1c(Cl)cc(Cl)c2cccnc12 [Chloroxine] | -0.792 | -1.58 | -0.709 | -1.27 | -0.75 | -0.803 |
| N=C(N=C(N)N)N1CCOCC1 [Moroxidine hydrochloride] | -0.598 | -1.32 | -1.06 | -0.892 | -0.527 | -0.669 |
| CC(C)NNC(=O)c1ccncc1 [Iproniazide phosphate] | -0.439 | -0.948 | -0.562 | -0.228 | -0.44 | -0.477 |
| CN1CCN(CCCN2c3ccccc3Sc3ccc(Cl)cc32)CC1 [Prochlorperazine dimaleate] | 2.82 | 1.36 | 0.00438 | -0.198 | 1.66 | 1.98 |
| O=C(COc1ccc(Cl)cc1)N1CCN(Cc2ccc3c(c2)OCO3)CC1 [Fipexide hydrochloride] | -0.365 | 0.298 | -0.792 | -0.7 | -0.47 | -0.495 |
| COCCOC(=O)C1=C(C)NC(C)=C(C(=O)OC(C)C)C1c1cccc([N+](=O)[O-])c1 (configuration not stated) [Nimodipine] | -0.345 | 0.468 | 0.0525 | 0.629 | -0.323 | -0.286 |
| Nc1nc(NC2CC2)c2ncn([C@H]3C=C[C@@H](CO)C3)c2n1 [Abacavir Sulfate] | -0.557 | -0.156 | -0.517 | -0.596 | -0.478 | -0.612 |
| Cc1cn([C@H]2C=C[C@@H](CO)O2)c(=O)[nH]c1=O [Stavudine] | -0.301 | 0.24 | 0.0526 | 0.186 | -0.48 | -0.475 |
| N=C(N)N1CCc2ccccc2C1 [Debrisoquin sulfate] | -0.566 | -0.193 | -0.719 | -0.695 | -0.556 | -0.606 |
| C[C@]12CC[C@@H]3c4ccc(O)cc4CC[C@H]3[C@@H]1CCC2=O [Estrone] | -0.124 | 0.505 | -0.166 | -0.0664 | -0.236 | -0.151 |
| CC(CN(C)C)C(C)(O)Cc1ccc(Cl)cc1 (configuration not stated) [Clobutinol hydrochloride] | -0.559 | 0.835 | -0.328 | -0.426 | -0.624 | -0.205 |
| NS(=O)(=O)c1cc(C(=O)O)c(NCc2ccco2)cc1Cl [Furosemide] | -0.539 | -0.705 | -0.993 | -0.823 | -0.572 | -0.492 |

| Structure (SMILES) | LBPA endosome anti-LBPA integrated intensity (z-score) (A431 [1]) | LBPA endosome anti-LBPA integrated intensity (z-score) (HeLa MZ [2]) | whole-cell filipin (z-score) (A431 [3]) | whole-cell filipin (z-score) (HeLa MZ [4]) | filipin (z-score) (A431 [5]) | filipin (z-score) (HeLa MZ [6]) |
| --- | --- | --- | --- | --- | --- | --- |
| CCN1CCC[C@H]1CNC(=O)c1c(OC)ccc(Br)c1OC [Remoxipride Hydrochloride] | -0.395 | 0.278 | -0.41 | -0.384 | -0.372 | -0.266 |
| CC(C)NCC(O)c1ccc2ccccc2c1 (configuration not stated) [Pronethalol hydrochloride] | 0.244 | -0.115 | 0.379 | 0.0476 | -0.072 | -0.11 |
| CC[C@H]1OC(=O)[C@H](C)[C@@H](O[C@H]2C[C@@](C)(OC)[C@@H](O)[C@H](C)O2)[C@H](C)[C@@H](O[C@@H]2O[C@H](C)C[C@H](N(C)C)[C@H]2O)[C@](C)(O)C[C@@H](C)/C(=N\OCOCCOC)[C@H](C)[C@@H](O)[C@]1(C)O [Roxithromycin] | -0.396 | 0.565 | 0.114 | 0.214 | -0.261 | 0.0396 |
| C1N2CN3CN1CN(C2)C3 [Methenamine] | -0.374 | 0.113 | -0.146 | 0.773 | -0.379 | -0.0431 |
| CCCCCCC[N+](CC)(CC)CCCCc1ccc(Cl)cc1 [Clofilium tosylate] | -0.496 | -0.791 | -0.98 | -1.56 | -0.614 | -0.77 |
| CC(C)(Oc1ccc(Cl)cc1)C(=O)O [Clofibric acid] | -0.512 | -0.676 | -0.43 | -0.52 | -0.514 | -0.568 |
| NS(=O)(=O)c1cc2c(cc1Cl)NC(CC1CCCC1)NS2(=O)=O (configuration not stated) [Cyclopenthiazide] | -0.58 | -0.971 | -0.203 | -0.467 | -0.442 | -0.628 |
| Clc1ccc2nsnc2c1NC1=NCCN1 [Tizanidine HCl] | -0.331 | 0.552 | -0.333 | -0.51 | -0.548 | -0.219 |
| CCOC(=O)[N-]c1c[n+](N2CCOCC2)no1 [Molsidomine] | -0.56 | 0.0751 | -0.59 | -0.136 | -0.558 | -0.532 |
| Cn1c(=O)c2c(ncn2C)n(C)c1=O [Caffeine] | -0.331 | -0.197 | -0.0359 | 0.547 | -0.318 | -0.108 |
| CCCc1cc(C(N)=S)ccn1 [Prothionamide] | -0.257 | 0.224 | 0.0431 | -0.0396 | -0.301 | -0.377 |
| CCN(CC)CCOC(=O)c1ccc(N)cc1 [Procaine hydrochloride] | -0.324 | 0.381 | -1.04 | -0.86 | -0.492 | -0.418 |
| NC(=O)C(c1ccccc1)(c1ccccc1)[C@@H]1CCN(CCc2ccc3c(c2)CCO3)C1 [Darifenacin hydrobromide] | 3.46 | 1.76 | 3.28 | 1.47 | 2.87 | 3.06 |
| CCOC(=O)[C@H](CCc1ccccc1)N[C@@H](C)C(=O)N1[C@H](C(=O)O)C[C@@H]2CCC[C@@H]21 [Ramipril] | -0.401 | -1.57 | -0.0336 | -0.633 | -0.446 | -0.529 |
| CN(C)CCN(Cc1cccs1)c1ccccn1 [Methapyrilene hydrochloride] | -0.506 | 0.465 | -0.777 | -0.37 | -0.539 | -0.0761 |
| Cn1c(=O)c2c(ncn2CCO)n(C)c1=O [Etofylline] | -0.487 | -1.05 | -0.938 | -1.17 | -0.451 | -0.58 |
| Cc1cc(=O)oc2cc(O)ccc12 [Hymecromone] | -0.504 | -0.0954 | -0.674 | -0.684 | -0.459 | -0.528 |
| CC(C(=O)O)c1ccc(C(=O)c2ccccc2)s1 (configuration not stated) [Tiaprofenic acid] | -0.52 | -0.291 | -0.49 | 0.105 | -0.443 | -0.426 |

Reference: the supplement of paper PMC6607015
